{"source": "PubChem BioAssay (Tox21)", "note": "Results filed as inconclusive are left out. Calls of active or inactive are those of the source. Unless noted, the call rests on the fitted dose curve; in most records, active means well fitted curve in the direction sought with a large enough effect in the repeat runs; inconclusive means weak or mixed curves; inactive means no such curve, though single readings can be large; an effect the other way counts as inactive or inconclusive. On the % scale 0 is the no-effect control and ±100 the full control effect."}
{"experiment": "qHTS assay to identify small molecule phospholipidosis (PLD) inducers (AID 1259344; active means well fitted curve in the direction sought with a large enough effect; an effect the other way counts as inactive or inconclusive)", "settings": "HepG2 phospholipidosis, LipidTOX Red imaging, 24 h; series mostly up to 38.3 µM; PLD induction: at the top concentration", "procedure,_shortened": "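HepG2 cells, 900/well, treated with compound plus LipidTOX Red for 24 h at 37 C; amiodarone positive and DMSO negative controls. Fixed with paraformaldehyde/Hoechst, then high-content imaging scored LipidTOX pit count and integrated intensity per well and per cell.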"}
{"compound": "Cc1cc(C)c(/C=C2\\C(=O)Nc3ccccc32)[nH]1", "PLD induction": "-1.49% (inactive)"}
{"compound": "CCCCC(CC)CN1CN(CC(CC)CCCC)CC(C)(N)C1", "note": "(centres undefined)", "PLD induction": "-0.126% [at 15.5 µM] (inactive)"}
{"compound": "COC1=C(OC)C(=O)C(CCCCCCCCCCO)=C(C)C1=O", "PLD induction": "-0.188% (inactive)"}
{"compound": "CCCCCCCC/C=C\\CCCCCCCCN", "PLD induction": "-0.483% (inactive)"}
{"compound": "CCOC(=O)NNc1ccc(N(CC)CC(C)O)nn1", "note": "(centres undefined)", "PLD induction": "-4.24% [at 7.66 µM] (inactive)"}
{"compound": "CC1(C)[C@@H](O)CC[C@]2(C)[C@H]3C(=O)C=C4[C@@H]5C[C@@](C)(C(=O)O)CC[C@]5(C)CC[C@@]4(C)[C@]3(C)CC[C@@H]12", "Potency": "inactive"}
{"compound": "O=C(O)Cc1ccccc1Nc1c(Cl)cccc1Cl", "PLD induction": "-0.714% (inactive)"}
{"compound": "CCc1cccc(CC)c1NC(=O)CN(CC(=O)O)CC(=O)O", "PLD induction": "-0.415% [at 15.5 µM] (inactive)"}
{"compound": "COc1c(C)c2c(c(O)c1C/C=C(\\C)CCC(=O)OCCN1CCOCC1)C(=O)OC2", "PLD induction": "-1.47% (inactive)"}
{"compound": "CCN1C(=O)c2ccccc2C1Nc1ccc(OCCN2CCCCC2)cc1", "note": "(centres undefined)", "PLD induction": "0.829% [at 7.66 µM] (inactive)"}
{"compound": "CCOc1ccc2ccccc2c1C(=O)N[C@@H]1C(=O)N2[C@@H]1SC(C)(C)[C@@H]2C(=O)O", "PLD induction": "-0.0087% [at 15.5 µM] (inactive)"}
{"compound": "Nc1ccc(C(=O)O)c(O)c1", "PLD induction": "0.0153% (inactive)"}
{"compound": "O[C@@H]([C@H](O)[C@H](O)CBr)[C@H](O)CBr", "PLD induction": "-0.78% (inactive)"}
{"experiment": "qHTS assay to identify small molecule HDAC inhibitors (AID 1259364); further: top concentration of the series differs between compounds; nearly all actives have a fitted effect of over 45% in size", "settings": "HCT-116 HDAC-Glo I/II luminescence, 2 h; series mostly up to 92.4 µM; activity change, negative = inhibition: at the top concentration", "procedure,_shortened": "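Wild-type HCT-116 cells, plated overnight at 37 C, exposed to compounds 2 hr at 37 C; luminogenic HDAC-Glo substrate then added 30 min at room temperature. Luminescence reports relative endogenous class I/II HDAC activity.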"}
{"compound": "COC1=C(OC)C(=O)C(CCCCCCCCCCO)=C(C)C1=O", "activity change, negative = inhibition": "14.2% [at 42.5 µM] (inactive)"}
{"compound": "Cc1cc(=O)oc2cc(O)cc(O)c12", "activity change, negative = inhibition": "-17.6% (inactive)"}
{"compound": "CC(=O)c1ccc(C(C)=O)cc1", "activity change, negative = inhibition": "-1.79% (inactive)"}
{"compound": "CC(=O)OCC=C(C)C", "activity change, negative = inhibition": "-1.2% [at 42.5 µM] (inactive)"}
{"compound": "Cc1c2ccccc2c(C)c2c1ccc1ccccc12", "Potency": "inactive"}
{"compound": "CCCCCCCC/C=C\\CCCCCCCCN", "activity change, negative = inhibition": "-0.849% [at 42.5 µM] (inactive)"}
{"compound": "CC(C)=CCNc1ncnc2c1ncn2[C@@H]1O[C@H](CO)[C@@H](O)[C@H]1O", "activity change, negative = inhibition": "10.7% [at 42.5 µM] (inactive)"}
{"compound": "CN(C)CCN1CCN(c2cccc(Cl)c2)C1=O", "activity change, negative = inhibition": "2.17% [at 42.5 µM] (inactive)"}
{"compound": "CCCCCCCCCCOC(=O)c1ccccc1C(=O)OCCCCCCCC", "activity change, negative = inhibition": "-2.42% (inactive)"}
{"compound": "CC(C)OC(=O)C(O)(CC(=O)O)CC(=O)O", "activity change, negative = inhibition": "12% (inactive)"}
{"compound": "O=S(=O)(O)c1ccc(Nc2nc(Nc3ccc(/C=C/c4ccc(Nc5nc(Nc6ccc(S(=O)(=O)O)cc6)nc(N(CCO)CCO)n5)cc4S(=O)(=O)O)c(S(=O)(=O)O)c3)nc(N(CCO)CCO)n2)cc1", "activity change, negative = inhibition": "1.85% [at 42.5 µM] (inactive)"}
{"compound": "Cc1cccc(C)c1NC(=O)c1ccc(N)cc1", "activity change, negative = inhibition": "1.01% [at 42.5 µM] (inactive)"}
{"compound": "CCOC(=O)NNc1ccc(N(CC)CC(C)O)nn1", "note": "(centres undefined)", "activity change, negative = inhibition": "1.26% [at 42.5 µM] (inactive)"}
{"compound": "CC1(C)[C@@H](O)CC[C@]2(C)[C@H]3C(=O)C=C4[C@@H]5C[C@@](C)(C(=O)O)CC[C@]5(C)CC[C@@]4(C)[C@]3(C)CC[C@@H]12", "activity change, negative = inhibition": "-1.67% (inactive)"}
{"compound": "O=C(O)Cc1ccccc1Nc1c(Cl)cccc1Cl", "Potency": "inactive"}
{"compound": "c1ccsc1", "activity change, negative = inhibition": "-0.37% (inactive)"}
{"compound": "NC(=O)c1cccc([N+](=O)[O-])c1", "activity change, negative = inhibition": "6.14% (inactive)"}
{"compound": "CCc1cccc(CC)c1NC(=O)CN(CC(=O)O)CC(=O)O", "activity change, negative = inhibition": "0.841% [at 42.5 µM] (inactive)"}
{"compound": "Clc1sc(Cl)c(Cl)c1Cl", "activity change, negative = inhibition": "10.5% (inactive)"}
{"compound": "OC[C@H]1O[C@H](O[C@H]2O[C@H](CO)[C@@H](O)[C@H](O)[C@H]2O)[C@H](O)[C@@H](O)[C@@H]1O", "activity change, negative = inhibition": "3.84% (inactive)"}
{"compound": "COc1c(C)c2c(c(O)c1C/C=C(\\C)CCC(=O)OCCN1CCOCC1)C(=O)OC2", "activity change, negative = inhibition": "5.47% [at 42.5 µM] (inactive)"}
{"compound": "CCCCCCOC(=O)C(C)CC", "note": "(centres undefined)", "activity change, negative = inhibition": "4.68% (inactive)"}
{"compound": "Cc1c(N)cccc1C(F)(F)F", "activity change, negative = inhibition": "1.46% [at 42.5 µM] (inactive)"}
{"compound": "CCN1C(=O)c2ccccc2C1Nc1ccc(OCCN2CCCCC2)cc1", "note": "(centres undefined)", "activity change, negative = inhibition": "-6.9% [at 42.5 µM] (inactive)"}
{"compound": "Nc1ccc(C(=O)O)c(O)c1", "activity change, negative = inhibition": "0.121% [at 42.5 µM] (inactive)"}
{"compound": "O[C@@H]([C@H](O)[C@H](O)CBr)[C@H](O)CBr", "activity change, negative = inhibition": "-3.19% (inactive)"}
